Assay results published in article PMC11006913.

How the values were obtained:
Assay in all cases: PBM; 200 nM protein, PBS
Settings in all cases: dsDNA, one strand shown
HESX1 [1] = target: HESX1 (Homo sapiens, UniProt Q9UBX0 95-180, R165K)
HESX1 [2] = target: HESX1 (Homo sapiens, UniProt Q9UBX0 95-180)
HESX1 [3] = target: HESX1 (Homo sapiens, UniProt Q9UBX0 95-180, R109Q)
HESX1 [4] = target: HESX1 (Homo sapiens, UniProt Q9UBX0 95-180, P111T)
HESX1 [5] = target: HESX1 (Homo sapiens, UniProt Q9UBX0 95-180, F115L)
PROP1 [6] = target: PROP1 (Homo sapiens, UniProt O75360 56-141)
PROP1 [7] = target: PROP1 (Homo sapiens, UniProt O75360 56-141, R99H)
PROP1 [8] = target: PROP1 (Homo sapiens, UniProt O75360 56-141, F88S)
ALX3 [9] = target: ALX3 (Homo sapiens, UniProt O95076 139-225, N203Q)
ALX3 [10] = target: ALX3 (Homo sapiens, UniProt O95076 139-225)
ALX3 [11] = target: ALX3 (Homo sapiens, UniProt O95076 139-225, L168Q)
ALX3 [12] = target: ALX3 (Homo sapiens, UniProt O95076 139-225, L168V)
ALX3 [13] = target: ALX3 (Homo sapiens, UniProt O95076 139-225, N203S)
ALX3 (Homo sapiens, UniProt O95076 139-225, N203S), sequence (O95076 139-225 N203S): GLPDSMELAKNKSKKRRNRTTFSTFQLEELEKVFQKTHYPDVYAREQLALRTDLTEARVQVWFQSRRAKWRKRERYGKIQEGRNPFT

HESX1 (Homo sapiens, UniProt Q9UBX0 95-180, P111T), sequence (Q9UBX0 95-180 P111T): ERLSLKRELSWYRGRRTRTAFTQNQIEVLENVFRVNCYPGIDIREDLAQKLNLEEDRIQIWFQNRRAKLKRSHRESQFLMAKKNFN
HESX1 (Homo sapiens, UniProt Q9UBX0 95-180, F115L), sequence (Q9UBX0 95-180 F115L): as the sequence (Q9UBX0 95-180 P111T) above, with T17P, F21L counted along it
HESX1 (Homo sapiens, UniProt Q9UBX0 95-180, R109Q), sequence (Q9UBX0 95-180 R109Q): as the sequence (Q9UBX0 95-180 P111T) above, with R15Q, T17P counted along it
HESX1 (Homo sapiens, UniProt Q9UBX0 95-180, R165K), sequence (Q9UBX0 95-180 R165K): as the sequence (Q9UBX0 95-180 P111T) above, with T17P, R71K counted along it
HESX1 (Homo sapiens, UniProt Q9UBX0 95-180), sequence (Q9UBX0 95-180): as the sequence (Q9UBX0 95-180 P111T) above, with T17P counted along it
PROP1 (Homo sapiens, UniProt O75360 56-141, F88S), sequence (O75360 56-141 F88S): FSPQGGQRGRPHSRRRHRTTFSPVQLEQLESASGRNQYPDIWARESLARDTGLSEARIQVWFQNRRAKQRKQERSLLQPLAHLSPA
PROP1 (Homo sapiens, UniProt O75360 56-141), sequence (O75360 56-141): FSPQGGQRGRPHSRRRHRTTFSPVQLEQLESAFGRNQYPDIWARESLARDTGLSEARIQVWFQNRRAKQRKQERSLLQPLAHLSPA
PROP1 (Homo sapiens, UniProt O75360 56-141, R99H), sequence (O75360 56-141 R99H): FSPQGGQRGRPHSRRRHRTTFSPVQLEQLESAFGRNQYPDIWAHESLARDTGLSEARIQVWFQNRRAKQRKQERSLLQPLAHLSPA
ALX3 (Homo sapiens, UniProt O95076 139-225), sequence (O95076 139-225): as the sequence (O95076 139-225 N203S) above, with S65N counted along it
ALX3 (Homo sapiens, UniProt O95076 139-225, N203Q), sequence (O95076 139-225 N203Q): as the sequence (O95076 139-225 N203S) above, with S65Q counted along it
ALX3 (Homo sapiens, UniProt O95076 139-225, L168Q), sequence (O95076 139-225 L168Q): as the sequence (O95076 139-225 N203S) above, with L30Q, S65N counted along it
ALX3 (Homo sapiens, UniProt O95076 139-225, L168V), sequence (O95076 139-225 L168V): as the sequence (O95076 139-225 N203S) above, with L30V, S65N counted along it

Sequence: CCGAAAGC
- binding signal (HESX1 [1]): 6.49 upbm affinity estimate (log intensity, higher = more binding, comparable within an allelic series)
- binding signal (HESX1 [2]): 6.52 upbm affinity estimate (log intensity, higher = more binding, comparable within an allelic series)
- binding signal (HESX1 [3]): 6.56 upbm affinity estimate (log intensity, higher = more binding, comparable within an allelic series)
- binding signal (HESX1 [4]): 6.47 upbm affinity estimate (log intensity, higher = more binding, comparable within an allelic series)
- binding signal (HESX1 [5]): 6.52 upbm affinity estimate (log intensity, higher = more binding, comparable within an allelic series)

Sequence: GAAGGAGC
- binding signal (HESX1 [1]): 6.42 upbm affinity estimate (log intensity, higher = more binding, comparable within an allelic series)
- binding signal (HESX1 [2]): 6.37 upbm affinity estimate (log intensity, higher = more binding, comparable within an allelic series)
- binding signal (PROP1 [6]): 6.66 upbm affinity estimate (log intensity, higher = more binding, comparable within an allelic series)
- binding signal (HESX1 [3]): 6.46 upbm affinity estimate (log intensity, higher = more binding, comparable within an allelic series)
- binding signal (PROP1 [7]): 6.54 upbm affinity estimate (log intensity, higher = more binding, comparable within an allelic series)
- binding signal (HESX1 [4]): 6.42 upbm affinity estimate (log intensity, higher = more binding, comparable within an allelic series)
- binding signal (PROP1 [8]): 6.62 upbm affinity estimate (log intensity, higher = more binding, comparable within an allelic series)
- binding signal (HESX1 [5]): 6.55 upbm affinity estimate (log intensity, higher = more binding, comparable within an allelic series)

Sequence: AGATTGGG
- binding signal (HESX1 [1]): 7.4 upbm affinity estimate (log intensity, higher = more binding, comparable within an allelic series)
- binding signal (HESX1 [2]): 7.61 upbm affinity estimate (log intensity, higher = more binding, comparable within an allelic series)
- binding signal (HESX1 [3]): 7.3 upbm affinity estimate (log intensity, higher = more binding, comparable within an allelic series)
- binding signal (HESX1 [4]): 7.23 upbm affinity estimate (log intensity, higher = more binding, comparable within an allelic series)

Sequence: CTAGGCCC
- binding signal (HESX1 [1]): 6.43 upbm affinity estimate (log intensity, higher = more binding, comparable within an allelic series)
- binding signal (HESX1 [2]): 6.46 upbm affinity estimate (log intensity, higher = more binding, comparable within an allelic series)
- binding signal (HESX1 [3]): 6.51 upbm affinity estimate (log intensity, higher = more binding, comparable within an allelic series)
- binding signal (HESX1 [4]): 6.58 upbm affinity estimate (log intensity, higher = more binding, comparable within an allelic series)
- binding signal (HESX1 [5]): 6.46 upbm affinity estimate (log intensity, higher = more binding, comparable within an allelic series)

Sequence: CACCCCCC
- binding signal (HESX1 [1]): 6.39 upbm affinity estimate (log intensity, higher = more binding, comparable within an allelic series)
- binding signal (HESX1 [2]): 6.4 upbm affinity estimate (log intensity, higher = more binding, comparable within an allelic series)
- binding signal (ALX3 [9]): 7.67 upbm affinity estimate (log intensity, higher = more binding, comparable within an allelic series)
- binding signal (ALX3 [10]): 7.7 upbm affinity estimate (log intensity, higher = more binding, comparable within an allelic series)
- binding signal (PROP1 [6]): 6.46 upbm affinity estimate (log intensity, higher = more binding, comparable within an allelic series)
- binding signal (HESX1 [3]): 6.54 upbm affinity estimate (log intensity, higher = more binding, comparable within an allelic series)
- binding signal (PROP1 [7]): 6.42 upbm affinity estimate (log intensity, higher = more binding, comparable within an allelic series)
- binding signal (ALX3 [11]): 7.45 upbm affinity estimate (log intensity, higher = more binding, comparable within an allelic series)
- binding signal (HESX1 [4]): 6.38 upbm affinity estimate (log intensity, higher = more binding, comparable within an allelic series)
- binding signal (ALX3 [12]): 7.59 upbm affinity estimate (log intensity, higher = more binding, comparable within an allelic series)
- binding signal (PROP1 [8]): 6 upbm affinity estimate (log intensity, higher = more binding, comparable within an allelic series)
- binding signal (HESX1 [5]): 6.45 upbm affinity estimate (log intensity, higher = more binding, comparable within an allelic series)
- binding signal (ALX3 [13]): 7.71 upbm affinity estimate (log intensity, higher = more binding, comparable within an allelic series)

Sequence: CACGGCTC
- binding signal (HESX1 [1]): 6.57 upbm affinity estimate (log intensity, higher = more binding, comparable within an allelic series)
- binding signal (HESX1 [2]): 6.56 upbm affinity estimate (log intensity, higher = more binding, comparable within an allelic series)
- binding signal (HESX1 [3]): 6.55 upbm affinity estimate (log intensity, higher = more binding, comparable within an allelic series)
- binding signal (HESX1 [4]): 6.58 upbm affinity estimate (log intensity, higher = more binding, comparable within an allelic series)
- binding signal (HESX1 [5]): 6.53 upbm affinity estimate (log intensity, higher = more binding, comparable within an allelic series)

Sequence: AGCGTTCG
- binding signal (HESX1 [1]): 6.54 upbm affinity estimate (log intensity, higher = more binding, comparable within an allelic series)
- binding signal (HESX1 [2]): 6.5 upbm affinity estimate (log intensity, higher = more binding, comparable within an allelic series)
- binding signal (HESX1 [3]): 6.53 upbm affinity estimate (log intensity, higher = more binding, comparable within an allelic series)
- binding signal (HESX1 [4]): 6.53 upbm affinity estimate (log intensity, higher = more binding, comparable within an allelic series)
- binding signal (HESX1 [5]): 6.63 upbm affinity estimate (log intensity, higher = more binding, comparable within an allelic series)

Sequence: TGAGCGCA
- binding signal (HESX1 [1]): 6.52 upbm affinity estimate (log intensity, higher = more binding, comparable within an allelic series)
- binding signal (HESX1 [2]): 6.51 upbm affinity estimate (log intensity, higher = more binding, comparable within an allelic series)
- binding signal (HESX1 [3]): 6.51 upbm affinity estimate (log intensity, higher = more binding, comparable within an allelic series)
- binding signal (HESX1 [4]): 6.49 upbm affinity estimate (log intensity, higher = more binding, comparable within an allelic series)
- binding signal (HESX1 [5]): 6.46 upbm affinity estimate (log intensity, higher = more binding, comparable within an allelic series)

Sequence: CAGGTCGG
- binding signal (HESX1 [1]): 6.41 upbm affinity estimate (log intensity, higher = more binding, comparable within an allelic series)
- binding signal (HESX1 [2]): 6.42 upbm affinity estimate (log intensity, higher = more binding, comparable within an allelic series)
- binding signal (HESX1 [3]): 6.6 upbm affinity estimate (log intensity, higher = more binding, comparable within an allelic series)
- binding signal (HESX1 [4]): 6.48 upbm affinity estimate (log intensity, higher = more binding, comparable within an allelic series)
- binding signal (HESX1 [5]): 6.57 upbm affinity estimate (log intensity, higher = more binding, comparable within an allelic series)

Sequence: CCCGGAGG
- binding signal (HESX1 [1]): 6.31 upbm affinity estimate (log intensity, higher = more binding, comparable within an allelic series)
- binding signal (HESX1 [2]): 6.31 upbm affinity estimate (log intensity, higher = more binding, comparable within an allelic series)
- binding signal (HESX1 [3]): 6.41 upbm affinity estimate (log intensity, higher = more binding, comparable within an allelic series)
- binding signal (HESX1 [4]): 6.39 upbm affinity estimate (log intensity, higher = more binding, comparable within an allelic series)
- binding signal (HESX1 [5]): 6.42 upbm affinity estimate (log intensity, higher = more binding, comparable within an allelic series)

Sequence: CACTGGAG
- binding signal (HESX1 [1]): 6.53 upbm affinity estimate (log intensity, higher = more binding, comparable within an allelic series)
- binding signal (HESX1 [2]): 6.53 upbm affinity estimate (log intensity, higher = more binding, comparable within an allelic series)
- binding signal (HESX1 [3]): 6.58 upbm affinity estimate (log intensity, higher = more binding, comparable within an allelic series)
- binding signal (HESX1 [4]): 6.6 upbm affinity estimate (log intensity, higher = more binding, comparable within an allelic series)
- binding signal (HESX1 [5]): 6.61 upbm affinity estimate (log intensity, higher = more binding, comparable within an allelic series)

Sequence: CAGTGTCG
- binding signal (HESX1 [1]): 6.55 upbm affinity estimate (log intensity, higher = more binding, comparable within an allelic series)
- binding signal (HESX1 [2]): 6.52 upbm affinity estimate (log intensity, higher = more binding, comparable within an allelic series)
- binding signal (HESX1 [3]): 6.61 upbm affinity estimate (log intensity, higher = more binding, comparable within an allelic series)
- binding signal (HESX1 [4]): 6.51 upbm affinity estimate (log intensity, higher = more binding, comparable within an allelic series)
- binding signal (HESX1 [5]): 6.58 upbm affinity estimate (log intensity, higher = more binding, comparable within an allelic series)
